About 83,000 compounds went through this panel and 20% of them were active in at least one assay; those are over-represented in the sample as a whole.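 Testing used 96-well plates and a 48-hour single-concentration exposure. Example: -40 means 40% of the starting cells died.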 Values without a mark were called inactive. The source made the active and inactive calls. How the source made its calls: active means growth percent below 10; inactive means the rest.
What was measured:
Assay in all cases: NCI-60 one-dose screen, 48 h (100 = growth as untreated, 0 = no growth, -100 = all killed)
Settings in all cases: 10 µM unless noted
[1] = test system: SR leukemia
[2] = test system: RPMI-8226 leukemia
[3] = test system: OVCAR-8 ovarian
[4] = test system: OVCAR-5 ovarian
[5] = test system: OVCAR-4 ovarian
[6] = test system: SK-OV-3 ovarian
[7] = test system: IGROV1 ovarian
[8] = test system: OVCAR-3 ovarian
[9] = test system: HS 578T breast
[10] = test system: NCI/ADR-RES ovarian
[11] = test system: BT-549 breast
[12] = test system: MDA-MB-435 melanoma
[13] = test system: SW-620 colon
[14] = test system: MCF7 breast
[15] = test system: HCT-116 colon
[16] = test system: HCC-2998 colon
[17] = test system: KM12 colon
[18] = test system: T-47D breast

SMILES | growth [1] | growth [2] | growth [3] | growth [4] | growth [5] | growth [6] | growth [7] | growth [8] | growth [9] | growth [10] | growth [11] | growth [12] | growth [13] | growth [14] | growth [15] | growth [16] | growth [17] | growth [18]
COc1ccccc1-[n+]1cc(-c2ccc(-c3ccccc3)cc2)n2c1CCCCC2 | 8.54% (active) | -14.7% (active) | 2.74% (active) | 18.4% | 20.2% | -18.1% (active) | 16.6% | 9.07% (active) | 22.1% | 86.9% | -1.37% (active) | 6.5% (active) | 14.6% | 4.74% (active) | 6.3% (active) | 21.5% | 4.15% (active) | 
Nc1nc(N)c2cc(NCc3ccc(Cl)c(Cl)c3)ccc2n1 | -53.9% (active) | -42% (active) | -78.8% (active) | -92.5% (active) | -86.9% (active) | -99.7% (active) | -58.8% (active) | -95.3% (active) | -48.6% (active) |  | 46.3% | -68.1% (active) | -77.4% (active) | -72.8% (active) | -88.2% (active) | -85.9% (active) | -94.4% (active) | -81.3% (active)
NC(=O)c1ccc[n+](Cc2ccccc2)c1 | 109% | 89.9% | 103% | 96.2% | 102% | 113% | 111% | 107% | 98.5% |  | 118% | 98.2% | 102% | 103% | 99.9% | 102% | 102% | 106%
COc1ccccc1CNCCCN1C(=O)c2ccc3c4c(ccc(c24)C1=O)C(=O)N(CCCCNCCCN)C3=O | 11.3% | 10.6% | -16% (active) | 69.8% | -90.4% (active) | 56.9% | -25% (active) | -30.4% (active) | 31.5% | 72.6% | 58% | -70% (active) | -25% (active) | -41.7% (active) | -11% (active) | -6.41% (active) | 10.7% | 
COc1ccc2[nH]cc(C3(c4c[nH]c5ccc(OC)cc45)C(=O)Nc4ccc(Cl)cc43)c2c1 | 7.95% (active) | 36.4% | 90.4% | 89.1% | 79.6% | 93.4% | 50% | 61.9% | 65.4% | 90.1% | 93.7% | 23.3% | 30% | 61.7% | 64.3% | 58% | 14.8% | 
COc1ncnc2[nH]cc(CN3CCN(c4ccc(F)cc4)CC3)c12 | 105% | 103% | 100% | 102% | 115% | 104% | 102% | 114% | 97.5% |  | 107% | 91.9% | 108% | 103% | 111% | 104% | 109% | 104%
COc1cc(C)c(Cl)cc1C1=NN(c2ccc(S(N)(=O)=O)cc2)C(/C=C/c2ccccc2)C1 (configuration not stated) | 66.7% | 35.8% | 31.7% | 104% | 28.1% | 88.8% | 45.8% | 51.7% | 86.8% |  | 107% | 62.5% | 43.9% | 23.3% | 11.5% | 74.9% | 34.8% | 17.5%
O=[N+]([O-])c1ccc(SSc2ccc([N+](=O)[O-])cc2Cl)c(Cl)c1 | 84.5% | 80% | 100% | 126% | 83% | 104% | 69.6% | 101% | 90.5% |  | 97.4% | 113% | 97.6% | 77.3% | 91.1% | 106% | 98% | 70.6%
FC(F)(F)c1nn[nH]n1 | 104% | 89.5% | 105% | 108% | 111% | 107% | 118% | 104% | 111% |  | 109% | 101% | 112% | 97.3% | 108% | 98.1% | 99.6% | 101%
CC1=CC(=O)OC1C/C=C(\C)CCC1[C@@]2(C)CCC[C@@](C)(C(=O)O)C2CC[C@@]1(C)O (some centres not stated) | 33.2% | 24.3% | 42.8% | 111% | 75.5% |  | 107% | 56% | 38.5% | 91.8% | 67.3% | 16.7% | 32.4% | 28.8% | 27.9% | 44% | 26.4% | 87.3%
Cc1cc(C#Cc2ccc(C(C)(C)C)cc2)ccc1-n1c(/C=C/c2c(Cl)cccc2Cl)nc2ccccc2c1=O | 88.1% | 91.5% | 115% | 106% | 134% | 106% | 103% | 94.3% |  | 103% | 105% | 98% | 85.5% | 85.9% | 89.2% | 99.3% | 98.6% | 82.5%
CCOC(OCC)c1cnc2nc(NC(C)=O)[nH]c(=O)c2n1 | 99.9% | 106% | 102% | 101% | 107% | 106% | 101% | 113% | 102% |  | 112% | 105% | 103% | 96.4% | 102% | 107% | 108% | 99.9%
N=C(N)c1ccc(-c2ccc(-c3ccco3)o2)cc1F | -9.28% (active) | -23.2% (active) | 45% | 17.8% | 42% | 40.1% | 11.9% | 54.1% | 48.8% | 45.2% | 25% | -59.1% (active) | -11.3% (active) | -13.7% (active) | -21.2% (active) | -74.7% (active) | 4.94% (active) | 
C=C1C(=O)O[C@H]2[C@H]1CC/C(COC(=O)NCc1ccc(Cn3c(=O)sn(CCCl)c3=O)cc1)=C\CC[C@@]1(C)O[C@@H]21 | 5.35% (active) | 2.37% (active) | 92.1% | 109% | 60.6% | 85.3% | 47.7% | -26.2% (active) | 97.1% | 113% | 59.4% | 79.4% | -20.3% (active) | 31.7% | -61.7% (active) | 120% | 95.2% | 
OCCN(CCO)c1ccc2ccccc2c1 | 104% | 110% | 104% | 98.8% | 104% | 98.3% | 93.7% | 103% | 105% | 98.7% | 101% | 104% | 105% | 93.3% | 89.3% | 108% | 99.9% | 
CCOC(=O)Nc1ccc2nc(Sc3ccc(Cl)cc3)sc2c1 | 9.2% (active) | 21.5% | 44.6% | 85.9% | 50.3% | 22.5% | 43.4% | 0.656% (active) | 50.8% | 14% | 58.5% | 1.41% (active) |  | 16.7% | 30.5% | 57.1% | 26.9% | 
CC(C)c1ccc2c(c1)CCC1C2CCCC1(C)NCc1ccccc1 (configuration not stated) | 0.88% (active) | -35.2% (active) | 91.5% | 53.5% | 67.7% | 86.4% | 84.2% | 80.4% |  | 62.7% | 106% | 18.2% | 3.49% (active) | 75.5% | 60.3% | -91.3% (active) | 23.1% | 12.8%
COc1ccccc1CNCCCN1C(=O)c2ccc3c4c(ccc(c24)C1=O)C(=O)N(CCCNCCCN)C3=O | 10% | 17.5% | -24.4% (active) | 37.9% | -99.3% (active) | 34.7% | -2.92% (active) | -19.3% (active) | 30.7% | 33.7% | 55% | -69.4% (active) | -7.85% (active) | -42.7% (active) | -1.03% (active) | -5.58% (active) | 1.76% (active) | 
O=C1/C(=C/c2cc(F)cc(F)c2)Cc2cc(F)cc(F)c21 | 62.8% | 94.1% | 111% | 96.6% | 110% | 111% | 93.2% | 94.9% | 90.5% | 98.2% | 96.5% | 94.8% | 99.2% | 56.7% | 79.8% | 105% | 92.6% | 

Source: PubChem BioAssay (NCI)
